Experimental data published in the supplement of paper PMC6763611.

Tested on: Plasmodium falciparum NF54
Assay: growth inhibition relative to untreated control; higher = more inhibition
Conditions: 72 h
Procedure, shortened: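 P. falciparum NF54 ring stages (1% hematocrit, 1% parasitemia, 100 μL/well in 96-well half-area dark plates) were exposed for 72 h at 37 °C to single 5 μM or 1 μM doses of Pathogen Box compounds. The medium was minimal RPMI or minimal RPMI plus chorismate end-products (2.2 μM folate, 7.3 μM pABA, 7.3 μM pHBA, 111 μM tyrosine, 90 μM phenylalanine, tryptophan). Growth inhibition was read by SYBR Green, normalised to untreated controls, with uninfected erythrocytes as background.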

[1] = 1 µM, MM + chorismate end-products (CM screening medium)
[2] = 5 µM, MM + chorismate end-products (CM screening medium)

Row | SMILES | growth inhibition [1] | growth inhibition (1 µM, minimal medium (MM)) | growth inhibition [2] | growth inhibition (5 µM, minimal medium (MM))
1 | O=C(Nc1cnc2ccccc2c1)c1cccc(-n2cnnn2)c1 | 94.1% | 96.4% | 86.9% | 87.1%
2 | COc1ccc(Nc2ccccc2NC(=O)c2ccc(O)nc2)cc1 | 12.7% | < 0% | < 0% | < 0%
3 | O=C(c1[nH]nc2c1CCCC2)N1CCN(Cc2ccc3c(c2)OCO3)CC1 | < 0% | 13% | < 0% | < 0%
4 | Cc1ccc2cc(C3NC(=O)c4ccccc4N3)c(Cl)nc2c1 (configuration not stated) | 86% | 82.6% | 95.2% | 88.5%
5 | CCN(CC)S(=O)(=O)c1ccc(Cl)c(C(=O)Nc2ccc3nc(C)sc3c2)c1 | 98.3% | 96.2% | 91.3% | 94.1%
6 | CCCS(=O)(=O)N1CCC(CO)(Cc2ccccc2C(F)(F)F)CC1 | 46.8% | 69.6% | 99.7% | 87.9%
7 | O=C(Nc1c(O)cccc1-c1nc2c(C(=O)O)cccc2o1)c1cc(-c2ccccc2)on1 | > 100% | < 0% | < 0% | < 0%
8 | Cc1nn2c(=O)c3c([nH]c2c1-c1ccc(Cl)cc1)CCCC3 | < 0% | 22.1% | 7.72% | 16.2%
9 | O=C(C1CCN(c2nnc(-n3cccc3)s2)CC1)N1CCC(Cc2ccccc2)CC1 | 6.31% | 8.02% | 48.7% | 8.81%
10 | CCN(CC)CCCCCCNc1cc(OC)cc2c(C)ccnc12 | 93.3% | 92.8% | 81.2% | 91.2%
11 | Cc1cc(C)nc(-n2nc(C)cc2Nc2ccccc2)n1 | 16.6% | 9.77% | 69.8% | 34.2%
12 | Cc1cccc(-c2nc(Nc3ccncn3)c3sccc3n2)n1 | 81.1% | 89.4% | > 100% | 98.7%
13 | COc1ccccc1CNC(=O)c1cc(C2CC2)nc2c1cnn2C(C)C | 82.9% | 79.8% | 87.1% | 91.4%
14 | CC(C)c1ncc(-c2ccncc2)c([C@H]2CC[C@H](CNC(=O)c3cccnc3)CC2)n1 | 77.1% | 76% | 92.5% | 92%
15 | CC(C)(C)OC(=O)N1CCN(c2nccc(-c3ccc(-c4ccc(Cl)cc4)s3)n2)CC1 | < 0% | 2.86% | 64.1% | 11.6%
16 | O=C(Nc1cccc(-c2ccc(NCCCN3CCCC3)nc2)c1)c1ccccc1 | 96.3% | > 100% | 63.2% | 81.1%
17 | COc1ccc(Oc2ccc([C@@H](C)N(C)c3ncc4c(N)nc(N)nc4n3)cc2)cc1 | 13.7% | < 0% | > 100% | 89.1%
18 | CC(C)(C)n1nc(Cc2cccc3ccccc23)c2c(N)ncnc21 | < 0% | 18.3% | 39.5% | 29.5%
19 | O=C(NCCc1c[nH]c2ccccc12)c1cc2ccccc2oc1=O | 20.7% | 2.31% | < 0% | < 0%
20 | O=C(Nc1ccc(C(F)(F)F)c(C(F)(F)F)c1)c1cc(Cl)ccc1O | 93.1% | 95% | > 100% | 92.5%
21 | CC1CC1C(=O)NC1CCN(CC2(c3ccccc3)CCCCC2)CC1 (configuration not stated) | 96.1% | 94.5% | 90.8% | 92%
22 | Cc1ccc(S(=O)(=O)Nc2ccc(CN3CCN(C(=O)c4cccc(C#N)c4)CC3)cc2)cc1 | 5.22% | 5.35% | 42.7% | < 0%

Row | SMILES | growth inhibition [1] | growth inhibition (1 µM, minimal medium (MM)) | growth inhibition [2] | growth inhibition (5 µM, minimal medium (MM))
23 | c1ccc(Oc2ccc(-c3cncc(-c4ccc5[nH]ccc5c4)n3)cc2)cc1 | > 100% | < 0% | 86.5% | 91.5%
24 | COc1cc(C(F)(F)F)nc2ccc(C)c(N)c12 | < 0% | 30.2% | < 0% | < 0%
25 | CN(C)CCNC(=O)N1CCCN(c2ncnc3cc(-c4ccccc4)sc23)CC1 | 72.9% | 99.2% | > 100% | 87%
26 | CS(=O)(=O)c1ccccc1C(=O)N(Cc1ccccc1)c1ccccc1 | 35.9% | 7.57% | < 0% | < 0%
27 | Cc1ccc(-c2cc(C(=O)Nc3cccnc3)c3cc(Br)ccc3n2)cc1 | 92.4% | 95.2% | 98.3% | 86.3%
28 | CN1CCCN(C(c2ccccc2)c2ccc(Cl)cc2)CC1 (configuration not stated) | < 0% | < 0% | 33.8% | 17.6%
29 | O=C(CCC1CCCCC1)Nc1cccc(-c2nnc(-c3ccco3)o2)c1 | 14.2% | 9.19% | < 0% | < 0%
30 | CC(=O)NC[C@H]1CN(c2ccc(N3CCSCC3)c(F)c2)C(=O)O1 | 21.8% | 32.5% | < 0% | < 0%
31 | CCc1nc2ccccc2n1CC(O)COc1cc(C)ccc1Cl (configuration not stated) | 31.1% | 36.8% | 98.5% | 61%
32 | Clc1ccc(CCNc2cc(-c3ccccc3)nc3ncnn23)cc1 | < 0% | 0.487% | 5.05% | < 0%
33 | Cc1ccc2c(c1C)NC(=O)C21NN=C(c2ccccc2)S1 (configuration not stated) | 95.4% | 89.4% | 98.3% | 89.8%
34 | Cn1ccnc1CNCCS(=O)(=O)c1cccc(Nc2ccc(-c3cccc(F)c3)cn2)c1 | < 0% | < 0% | 26.9% | 3.75%
35 | CC(C)(C)[C@H]1CC[C@H](CC2=C(O)C(=O)c3ccccc3C2=O)CC1 | 97.5% | 95.2% | 94.8% | 93.4%
36 | O=[N+]([O-])c1cn2c(n1)OC[C@@H](OCc1ccc(OC(F)(F)F)cc1)C2 | 36.9% | 2.72% | < 0% | < 0%
37 | CC(C)(C)c1ccc(N[C@@H]2CCCC[C@H]2NC(=O)c2ccco2)cc1 | 20.8% | 20.6% | < 0% | 1.67%
38 | CC1=NN(c2nc3ccccc3s2)C(=O)C1Cc1cccc2ccccc12 (configuration not stated) | < 0% | 0.985% | < 0% | < 0%
39 | CN1CCN(S(=O)(=O)c2ccc(-c3ccc4c(Nc5ncc(Cl)cn5)ccnc4c3)cc2)CC1 | 96.5% | 96.3% | 99% | 88.6%
40 | CC(=O)Nc1ccc(NC(=O)c2cc(-c3cc(Cl)ccc3O)n[nH]2)cc1 | 96.6% | 95.3% | 96.3% | 90.8%
41 | O=C(Nc1ccc(F)c(-c2nc3cc(-c4ccccc4)cnc3[nH]2)c1)N1CCCC1 | 17.5% | 25.6% | 3.27% | < 0%
42 | O=C(c1ccc(F)cc1)N(CCNc1ccccc1)c1ccccc1 | < 0% | < 0% | 58.9% | 4.16%
43 | O=C([C@@H](c1ccc(Cl)cc1)c1cccnc1)N1CCN(c2ccc(C(F)(F)F)cc2)CC1 | < 0% | < 0% | < 0% | 7.9%
